In all, about 5,500 compounds went through this assay and about 2,000 (36%) were called active. Another 18% or so got no clear call; they are omitted. Rule as the data show it: active = normalized growth mostly below about 0.91 (no sharp cut-off); inconclusive = no clear call, values can overlap the other calls; inactive = mostly above about 0.92. This is one part of the list.
Assay: chemical genetic growth profiling, strain panel (AID 1159580);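 also: tested at 20 µM; growth read once vehicle control cultures reached saturation at 30 °C; 1 = growth at the plate median or of vehicle wells; lower values mean less growth of the strain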
Conditions: S. cerevisiae deletion strains, growth OD
[1] = locus YAL021C, strain ccr4, active compounds read low
[2] = locus YAL026C, strain drs2, active compounds read low
[3] = locus YAL030W, strain snc1, active compounds read low
[4] = locus YBL061C, strain skt5, active compounds read low
[5] = locus YBR009C, strain hhf1, active compounds read low
[6] = locus YBR023C, strain chs3, active compounds read low
[7] = locus YBR171W, strain sec66, active compounds read low
[8] = locus YBR231C, strain swc5, active compounds read low
[9] = locus YBR279W, strain paf1, active compounds read low
[10] = locus YCL011C, strain gbp2, active compounds read low
[11] = locus YCL016C, strain dcc1, active compounds read low
[12] = locus YCL061C, strain MRC1, active compounds read low
[13] = locus YCL069W, strain vba3, active compounds read low
[14] = locus YCR088W, strain abp1, active compounds read low
[15] = locus YDL005C, strain med2, active compounds read low
[16] = locus YDL040C, strain nat1, active compounds read low
[17] = locus YDR001C, strain nth1, active compounds read low
[18] = locus YDR069C, strain doa4, active compounds read low
[19] = locus YDR137W, strain rgp1, active compounds read low
[20] = locus YDR159W, strain sac3, active compounds read low
[21] = locus YDR297W, strain sur2, active compounds read low
[22] = locus YDR334W, strain swr1, active compounds read low
[23] = locus YDR335W, strain msn5, active compounds read low
[24] = locus YDR392W, strain spt3, active compounds read low
[25] = locus YEL003W, strain gim4, active compounds read low
[26] = locus YEL037C, strain rad23, active compounds read low
[27] = locus YEL061C, strain CIN8 (second series), active compounds read low
[28] = locus YER015W, strain faa2, active compounds read low
[29] = locus YER016W, strain bim1, active compounds read low
[30] = locus YER111C, strain swi4, active compounds read low
[31] = locus YER155C, strain BEM2 (second series), active compounds read low
[32] = locus YFR010W, strain ubp6, active compounds read low
[33] = locus YGL167C, strain pmr1, active compounds read low
[34] = locus YGL173C, strain kem1, active compounds read low
[35] = locus YGL227W, strain vid30, active compounds read low
[36] = locus YGL240W, strain doc1, active compounds read low
[37] = locus YGL253W, strain hxk2, active compounds read low
[38] = locus YHR013C, strain ard1, active compounds read low
[39] = locus YHR027C, strain rpn1, active compounds read low
[40] = locus YHR030C, strain SLT2, active compounds read low
[41] = locus YHR079C, strain IRE1, active compounds read low
[42] = locus YHR142W, strain chs7, active compounds read low
[43] = locus YJL092W, strain hpr5, active compounds read low
[44] = locus YJL095W, strain BCK1 (second series), active compounds read low
[45] = locus YJL095W, strain BCK1, active compounds read low
[46] = locus YJL115W, strain asf1, active compounds read low
[47] = locus YJL129C, strain trk1, active compounds read low
[48] = locus YJL154C, strain vps35, active compounds read low
[49] = locus YJL164C, strain tpk1, active compounds read low
[50] = locus YJL166W, strain qcr8, active compounds read low
[51] = locus YJL187C, strain SWE1, active compounds read low
[52] = locus YJR066W, strain TOR1, active compounds read low
[53] = locus YKL160W, strain elf1, active compounds read low
[54] = locus YKR026C, strain gcn3, active compounds read low
[55] = locus YKR091W, strain srl3, active compounds read low
[56] = locus YLL001W, strain dnm1, active compounds read low
[57] = locus YLL026W, active compounds read low
[58] = locus YLL041C, strain sdh2, active compounds read low
[59] = locus YLR027C, strain aat2, active compounds read low
[60] = locus YLR113W, strain HOG1, active compounds read low
[61] = locus YLR221C, strain rsa3, active compounds read low
[62] = locus YLR258W, strain gsy2, active compounds read low
[63] = locus YLR262C, strain YPT6 (second series), active compounds read low
[64] = locus YLR320W, strain mms22, active compounds read low
[65] = locus YLR342W, strain FKS1, active compounds read low
[66] = locus YLR357W, strain rsc2, active compounds read low
[67] = locus YLR370C, strain arc18, active compounds read low
[68] = locus YLR384C, strain iki3, active compounds read low
[69] = locus YML120C, strain ndi1, active compounds read low
[70] = locus YMR058W, strain fet3, active compounds read low
[71] = locus YMR125W, strain sto1, active compounds read low
[72] = locus YMR129W, active compounds read low
[73] = locus YMR205C, strain PFK2, active compounds read low
[74] = locus YMR231W, strain pep5, active compounds read low
[75] = locus YNL071W, strain lat1, active compounds read low
[76] = locus YNL183C, strain NPR1, active compounds read low
[77] = locus YNL209W, strain ssb2, active compounds read low
[78] = locus YNL248C, strain rpa49, active compounds read low
[79] = locus YNL322C, strain KRE1 (second series), active compounds read low
[80] = locus YNR049C, strain mso1, active compounds read low
[81] = locus YOR001W, strain rrp6, active compounds read low
[82] = locus YOR070C, strain gyp1, active compounds read low
[83] = locus YOR080W, strain dia2, active compounds read low
[84] = locus YOR083W, strain WHI5, active compounds read low
[85] = locus YOR106W, strain vam3, active compounds read low
[86] = locus YOR231W, strain MKK1, active compounds read low
[87] = locus YOR265W, strain rbl2, active compounds read low
[88] = locus YOR270C, strain vph1, active compounds read low
[89] = locus YOR290C, strain snf2, active compounds read low
[90] = locus YPL051W, strain arl3, active compounds read low
[91] = locus YPL078C, strain atp4, active compounds read low
[92] = locus YPL106C, strain sse1, active compounds read low
[93] = locus YPL240C, strain hsp82, active compounds read low
[94] = locus YPL256C, strain CLN2, active compounds read low

Measured: normalized growth

O=C(NC1CCCCC1)NC1CCCCC1
inactive: [1] 0.987 | [2] 0.995 | [3] 0.976 | [4] 0.976 | [5] 0.998 | [6] 0.976 | [7] 0.977 | [8] 0.981 | [9] 0.981 | [10] 0.973 | [11] 0.97 | [12] 0.983 | [13] 0.978 | [14] 0.973 | [15] 0.981 | [16] 0.981 | [17] 0.972 | [18] 0.979 | [19] 0.964 | [20] 0.995 | locus YDR195W, strain ref2 0.958 | [21] 0.971 | [22] 0.961 | [23] 0.98 | [24] 0.918 | [25] 0.983 | [26] 0.977 | [27] 0.982 | [28] 0.99 | [29] 0.981 | [30] 0.96 | [31] 0.971 | [32] 0.988 | [33] 0.976 | [34] 0.98 | [35] 0.972 | [36] 0.986 | [37] 0.99 | [38] 0.97 | [39] 1 | [40] 1.08 | [41] 1.07 | [42] 0.956 | [43] 0.981 | [44] 0.973 | [45] 1.07 | [46] 0.969 | [47] 0.953 | [48] 0.972 | [49] 0.995 | [50] 0.985 | [51] 0.979 | [52] 1.01 | [53] 0.977 | [54] 0.972 | [55] 0.977 | [56] 0.966 | [57] 0.981 | [58] 0.982 | [59] 0.991 | [60] 1.03 | [61] 0.976 | [62] 0.972 | [63] 0.96 | [64] 0.974 | [65] 0.975 | [66] 0.977 | [67] 0.983 | [68] 0.951 | [69] 0.969 | [70] 0.987 | [71] 0.96 | [72] 0.977 | [73] 0.969 | [74] 0.978 | [75] 0.985 | [76] 1 | [77] 0.974 | [78] 0.98 | [79] 0.962 | [80] 0.978 | [81] 0.995 | [82] 0.97 | [83] 0.971 | [84] 0.971 | [85] 0.983 | [86] 1.04 | [87] 0.979 | [88] 0.905 | [89] 0.953 | [90] 0.983 | [91] 0.981 | [92] 0.951 | [93] 0.98 | [94] 1.08

NCCNCCNCCN
inactive: [1] 0.984 | [2] 1.01 | [3] 0.998 | [4] 1 | [5] 1.01 | [6] 1.01 | [7] 1 | [8] 0.992 | [9] 0.999 | [10] 0.992 | [11] 1 | [12] 0.986 | [13] 0.995 | [14] 1 | [15] 1.01 | [16] 1 | [17] 0.99 | [18] 1 | [19] 1 | [20] 0.996 | locus YDR195W, strain ref2 0.982 | [21] 0.995 | [22] 1 | [23] 0.998 | [24] 1.01 | [25] 0.999 | [26] 0.994 | [27] 0.998 | [28] 0.991 | [29] 1 | [30] 1 | [31] 1.04 | [32] 0.998 | [33] 0.998 | [34] 1.01 | [35] 1 | [36] 1.02 | [37] 0.994 | [38] 1 | [39] 1 | [40] 1.02 | [41] 1.02 | [42] 0.961 | [43] 0.999 | [44] 0.995 | [45] 0.989 | [46] 1.01 | [47] 0.991 | [48] 1 | [49] 0.997 | [50] 0.994 | [51] 1 | [52] 0.955 | [53] 0.987 | [54] 0.993 | [55] 0.991 | [56] 0.997 | [57] 1.01 | [58] 0.997 | [59] 1 | [60] 0.976 | [61] 0.984 | [62] 1.01 | [63] 0.985 | [64] 1 | [65] 1 | [66] 1.02 | [67] 0.995 | [68] 0.999 | [69] 0.991 | [70] 1 | [71] 1.01 | [72] 0.997 | [73] 1.02 | [74] 1 | [75] 1.01 | [76] 0.946 | [77] 0.998 | [78] 0.975 | [79] 1 | [80] 0.993 | [81] 0.988 | [82] 1 | [83] 1 | [84] 0.985 | [85] 0.986 | [86] 0.995 | [87] 0.996 | [88] 0.937 | [89] 1 | [90] 0.997 | [91] 0.992 | [92] 1.02 | [93] 0.977 | [94] 1.01

— PubChem BioAssay AID1159580 (chemical genetic matrix, 2015)
